Experimental findings from ChEMBL document CHEMBL4513146, “CO-ADD screening of Karazin Kharkiv National University (Ukraine) compounds” are described below.

In test [1] the test system is Staphylococcus aureus. Particulars: Concentration 32 ug.mL-1;; ASSAY_TEST Inhibition of Bacterial Growth; detection method Absorption (OD600); MEDIA CAMHB; plate type 384well; NBS; CORNING #3640; time 18 hr.
Test [2] relates to Escherichia coli. Particulars: Concentration 32 ug.mL-1;; ASSAY_TEST Inhibition of Bacterial Growth; detection method Absorption (OD600); MEDIA CAMHB; plate type 384well; NBS; CORNING #3640; time 18 hr.

Results with a measured potency or affinity are listed apart.

On to `Cc1cc2nn(CC(=O)Nc3ccccc3F)c(=O)n2c(Nc2ccc(C)c(F)c2)n1`, for which the Inhibition (as a rule, the drop in the measured response relative to a control, in per cent) in test [1] is listed as -7.63%; in test [2] it was -14.62%.

For the compound `Cc1ccc(Oc2nccn3c(=O)n(CC(=O)NCc4ccccc4Cl)nc23)cc1`, the Inhibition is 12.36% in test [1] and -4.03% in test [2].

With `CCCCn1c(=O)c2sccc2n2c(CCC(=O)Nc3ccc(OC(F)(F)F)cc3)nnc12`, the Inhibition in test [1] was 0.43%; in test [2], -8.31%.

`Cc1cccc(Oc2nccn3c(=O)n(CC(=O)NCCCc4ccccc4)nc23)c1C`: the Inhibition is on record as 9.48% in test [1] and -1.44% in test [2].

`Cc1[nH]c2ccccc2c1C(=O)CSc1nnc2c(=O)n(-c3ccc(Br)cc3)ccn12`: the results for the Inhibition in test [1] and in test [2] were -0.76% and -11.28%, respectively.

As for `COc1cc(NC(=O)CSc2nnc3c(=O)n(-c4cccc(F)c4)ccn23)cc(OC)c1`, the Inhibition in test [1] is reported as 10.57%; in test [2] it was -3.07%.

As to `Cc1cccc(NC(=O)Cn2nc3c(SCc4ccccc4)nccn3c2=O)c1C`, the results for the Inhibition in test [1] and in test [2] were -0.26% and -6.74%, respectively.

For the compound `COc1cccc(Oc2nccn3c(=O)n(CC(=O)Nc4cc(F)ccc4F)nc23)c1`, the Inhibition was 10.86% in test [1] and -7.76% in test [2].

Consider `O=C(CCc1nnc2c(N3CCCCC3)nc3ccccc3n12)NCc1ccc(F)cc1`, for which the figures for the Inhibition in test [1] and in test [2] were 1.77% and -4.75%, respectively.

As for `O=C(CSc1nc2ccccc2n2cnnc12)N1CCN(c2ccc(F)cc2)CC1`, the Inhibition in test [1] turned out to be 13.82%; in test [2], 1.79%.

Take `COc1ccc(OC)c(NC(=O)Cn2nc3ccc(-c4ccc(Cl)cc4)nn3c2=O)c1`: the Inhibition in test [1] is 10.25%; in test [2], -2.3%.

In the case of `COc1ccc(NC(=O)Cn2nc3c4cc(-c5ccc(F)cc5)nn4ccn3c2=O)c(OC)c1`, the Inhibition is 8.82% in test [1] and -0.75% in test [2].

Consider `CCc1nnc2c(S(=O)(=O)N(Cc3cccc(F)c3)c3ccc(C)c(C)c3)cccn12`, for which the Inhibition is given as 17.57% in test [1] and 2.28% in test [2].

As to `CC(C)Cn1c(=O)c2sccc2n2c(=O)n(Cc3ccc(N4CCCC4=O)cc3)nc12`, the values for the Inhibition in test [1] and in test [2] were -1.91% and -2.57%, respectively.

On to `O=C(CSc1nnc2c(=O)n(-c3ccccc3)ccn12)Nc1ccc(Cl)cc1`, for which the Inhibition in test [1] is 3.58%; in test [2] it was -4.07%.

Take `CCCc1nnc2c(=O)n(CC(=O)Nc3cccc(C#N)c3)c3ccccc3n12`: the results for the Inhibition in test [1] and in test [2] were 1.38% and -7.78%, respectively.

In the case of `Cc1ccc(-c2cc3c4nnc(CCC(=O)N5CCN(c6ccccn6)CC5)n4ccn3n2)cc1C`, the Inhibition in test [1] is on record as -0.56%; in test [2] it was -4.11%.

Regarding `CC(C)c1nnc2c(=O)n(CC(=O)Nc3ccc4c(c3)OCO4)c3ccccc3n12`, the Inhibition in test [1] is given as -1.02%; in test [2] it was -3.49%.

As for `CCC(Sc1nnc2c(=O)n(-c3cccc(OC)c3)ccn12)C(=O)Nc1cc(OC)ccc1OC` (stereo not given), the Inhibition is reported as -1.04% in test [1] and -13.69% in test [2].

Regarding `CCOc1ccc(-n2ccn3c(SCC(=O)c4ccc(OC)c(OC)c4)nnc3c2=O)cc1`, the Inhibition turned out to be 21.02% in test [1] and 1.32% in test [2].

As for `COc1cccc(Oc2nccn3c(=O)n(CC(=O)Nc4ccc(Br)cc4F)nc23)c1`, the Inhibition in test [1] is given as 14.87%; in test [2] it was -0.07%.

As for `CCCc1nnc2c(=O)n(CC(=O)Nc3ccc4c(c3)OCCO4)c3ccccc3n12`, the Inhibition in test [1] is reported as 2.35%; in test [2], -7.37%.

As to `CCOc1ccc(N(Cc2ccc(F)cc2)S(=O)(=O)c2ccc3nncn3c2)cc1`, the Inhibition is recorded as -10.69% in test [1] and -16.83% in test [2].

In the case of `C=Cc1ccc(CN(c2ccc(CC)cc2)S(=O)(=O)c2cccn3c(C)nnc23)cc1`, the Inhibition is listed as 9.91% in test [1] and -2.55% in test [2].

For `CCc1nnc2c(S(=O)(=O)N(Cc3ccccc3C)c3ccc(C(C)C)cc3)cccn12`, the results for the Inhibition in test [1] and in test [2] were 3.95% and -8.12%, respectively.

For `COc1cccc(C(=O)Cn2nc3n(CCC(C)C)c(=O)c4sccc4n3c2=O)c1`, the Inhibition in test [1] is -4.77%; in test [2] it was -5.88%.

For `CCOc1ccc(-n2ccn3c(SC(C)C(=O)Nc4cc(OC)cc(OC)c4)nnc3c2=O)cc1` (stereo not given), the results for the Inhibition in test [1] and in test [2] were 1.84% and 2.97%, respectively.

Turning to `COC(=O)c1ccccc1NC(=O)Cn1nc2c(Oc3ccccc3C)nccn2c1=O`, the Inhibition is on record as 4.43% in test [1] and -5.27% in test [2].

As to `CC(=O)c1ccc(NC(=O)Cn2nc3c(Sc4ccc(C)cc4C)nccn3c2=O)cc1`, the Inhibition in test [1] was -12.01%; in test [2] it was -21.11%.

For the compound `CCCN(C)c1nccn2c(=O)n(CC(=O)Nc3ccc(C#N)cc3)nc12`, the results for the Inhibition in test [1] and in test [2] were 14.04% and -2.47%, respectively.

On to `CC(C)CCn1c(=O)c2sccc2n2c(=O)n(CC(N)=O)nc12`, for which the Inhibition is 1.13% in test [1] and -3.19% in test [2].

Regarding `CC1CCc2c(sc3ncn4c(=O)n(CC(=O)Nc5ccc6c(c5)CCC6)nc4c23)C1` (stereo not given), the Inhibition in test [1] is 4.65%; in test [2], -2.81%.

Take `O=c1n(Cc2cccc(C(F)(F)F)c2)nc2c(S(=O)(=O)N3CCCCCC3)cccn12`: the Inhibition in test [1] is 5.28%; in test [2], -7.6%.

Turning to `O=c1c2nnc(-c3cccc([N+](=O)[O-])c3)n2ccn1-c1ccc(F)cc1`, the values for the Inhibition in test [1] and in test [2] were 13.28% and -1.02%, respectively.

For the compound `COc1ccc(NC(=O)Cn2nc3cc(C)nc(Nc4ccc(F)c(C)c4)n3c2=O)cc1`, the Inhibition in test [1] was -1.45%; in test [2], -6.2%.
